# Measurements as given in PubChem BioAssay AID2685 (National Center for Advancing Translational Sciences (NCATS), 2010).
# Hit rate of the full screen: of about 320,000 compounds, about 2,100 (0.66%) were called active. Roughly 53% stayed inconclusive and do not appear here. Calls come from the whole dose curve; as a rule, active = well fitted inhibition curve with a large enough effect in the signal ratio, with a control signal flat (not every such curve was filed as active); inconclusive = small, poorly fitted or top-dose-only effect, or effect the other way, or a change in a side signal; inactive = flat fitted curve, though single readings scatter; the % refers to the signal ratio. The list comes from a sample in which actives are over-represented; it also holds similar structures and randomly drawn compounds.
# Test: qHTS Assay for Lipid Storage Modulators in Drosophila S3 Cells;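 for cell number change: cells counted by Cell Tracker Red CMTPX staining in the red channel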; for lipid storage change, negative = inhibition: % is set by controls: 0 for no effect and ±100 for the full control effect
# Settings: BODIPY lipid droplet fluorescence, 18-24 h, cells fed with added oleic acid; cell number change: measured here: cell count max response; series mostly up to 46.1 µM; lipid storage change, negative = inhibition: at the top concentration
# In short: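 Laser-scanning cytometry quantifies lipid droplet accumulation (500–530 nm total intensity; droplet/cell object ratio) in oleic acid-fed (400 uM added) Drosophila S3 cells treated with a concentration series. 20 uM Triacsin C defined 100% inhibition.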
# Potency is the fitted concentration of half-maximal effect.
Structure (SMILES),"lipid storage change, negative = inhibition",cell number change,outcome,Potency
Cc1nc(SCC(=O)c2ccc(Cl)cc2)c([N+](=O)[O-])[nH]1,,-28.5%,inactive,
COc1ccc(OCC(=O)NNC(=O)Cn2c(=O)cnc3ccccc32)cc1,18.9% (inactive),2.51%,,
COCCn1c(SCC(=O)c2c(N)n(C3CC3)c(=O)[nH]c2=O)nnc1-c1ccc(Cl)cc1,5.65% (inactive),-5.22%,,
CCOC(=O)c1cc(C(=O)NN)c(=O)[nH]c1C,-8.78% (inactive),-9.94%,,
CCOc1ccc(-n2cc(-c3ccccc3)c3c(SC(C)C(=O)OC)ncnc32)cc1 (stereo not given),-15.9% (inactive),-20.7%,,
CCN(CC)c1ccc(/C=N/n2c(C)cc(C)cc2=O)cc1,,0.542%,inactive,
COc1cccc(CC(=O)Nc2nc3c(s2)C(=O)CC(C)(C)C3)c1,6.69% (inactive),,,
Cc1cnc(C(=O)NNC(=O)c2ccc(Br)cc2)cn1,14.5% (inactive),,,
Cc1ccc(-c2cc(C(F)F)n3ncc(C(=O)N4CCc5ccccc5C4)c3n2)cc1,8.24% (inactive),3.7%,,
CC1CN(C(=O)c2cccc(S(=O)(=O)N3CCN(c4ccccc4)CC3)c2)CC(C)O1 (stereo not given),,2.24%,inactive,
CCc1c(C)nc(N)n2c(SCC(=O)NC3CCCCC3)nnc12,,19.2%,,1.3 µM (active)
O=C(Cc1ccccc1)NNC1CC(=O)N(c2ccccc2)C1=O (stereo not given),10.5% (inactive),0.451%,,
CC(=O)Nc1cccc(-c2nc3ccccc3o2)c1,,,inactive,
Cc1ccc(S(=O)(=O)N2CCCCC2CCNC(=O)C(=O)NCc2ccccc2)cc1 (stereo not given),28.7% (inactive),,,
CCCCc1c(O)nc2sccn2c1=O,15.8% (inactive),,,
Oc1ccc(CNC2CCCCC2)cc1,15.6% (inactive),0.0125%,,
O=C1CC(=O)N(CCc2ccccc2)C(=O)N1CCc1ccccc1,2.21% (inactive),-9.18%,,
CCCN(CCC)S(=O)(=O)c1cc(CN2C(=O)c3cccnc3C2=O)ccc1OC,24.4% (inactive),9.22%,,
O=C(CN1CCCCCC1)N1c2ccccc2C=Cc2ccccc21,,-1.69%,,23.1 µM (active)
COc1ccc(C)cc1NC(=O)C1CCCN(S(=O)(=O)c2cccc3cccnc23)C1 (stereo not given),,19.9%,inactive,
Cc1cccc(OCCC(=O)NNC(=O)c2ccoc2C)c1,5.46% (inactive),-9.1%,,
COc1cnc(-c2ccccc2)nc1Oc1cccc(C)c1C,0.382% (inactive),7.32%,,

Structure (SMILES),"lipid storage change, negative = inhibition",cell number change,outcome,Potency
COC(=O)c1ccc(NS(=O)(=O)c2c(C)[nH]c(C)c2C(=O)N2CCCC2)cc1,-16.1% (inactive),-16.1%,,
Cc1ccc(CC(CC(=O)NCCc2ccc3c(c2)OCO3)C(=O)O)cc1 (stereo not given),-23.3% (inactive),,,
Cc1ccc(C(=O)C2=C(O)C(=O)N(Cc3cccnc3)C2c2ccc(Br)cc2)o1 (stereo not given),22% (inactive),4.99%,,
O=c1c2cc(Br)ccc2[nH]c(=S)n1Cc1ccccc1,48.1% (inactive),,,
COc1ccc(C2CC(c3ccc(OC)cc3OC(C)=O)=NN2C(=O)c2ccccc2)cc1 (stereo not given),-12.8% (inactive),-16.6%,,
Cc1cc(Cl)ccc1NC(=S)NCC(C)C,4.75% (inactive),-2.85%,,
Cc1cc(-n2c(C)cc(C(=O)COc3ccc([N+](=O)[O-])cc3)c2C)no1,-9.66% [at 9.22 µM] (inactive),-1.97%,,
COc1cc2c(cc1OC)C1O[C@](CCCCN3C(=O)c4ccccc4C3=O)(C2)Oc2c1c(=O)oc1ccc(F)cc21,16.8% [at 9.22 µM] (inactive),-5.97%,,
CCOC(=O)C1=C(C)NC(=O)NC1c1cccc(O)c1 (stereo not given),,0.128%,,20.6 µM (active)
CC(C)(C)NC(=O)COC(=O)c1cc(S(=O)(=O)N2CCCCC2)ccc1N1CCOCC1,-8.17% (inactive),,,
N#C/C(=C\c1ccc([N+](=O)[O-])o1)c1nc2ccccc2[nH]1,,-21.1%,,4.11 µM (active)
Cc1nc2n(n1)C(c1ccccc1)C1=C(CC(c3ccco3)CC1=O)N2 (stereo not given),,,inactive,
COc1cccc(C(=O)NC23CC4CC(CC(C4)C2)C3)c1,15.8% (inactive),26.5%,,
COc1ccc(CCNC(=O)C(=O)Nc2nccs2)cc1OC,,,inactive,
CCOC(=O)C1CCN(CC(O)COCc2ccccc2)CC1 (stereo not given),10.2% (inactive),4.71%,,
CCOc1ccc(CCNC(=O)Cn2cccc2C(=O)c2ccccc2)cc1OCC,,-22.9%,,16.4 µM (active)
O=S(=O)(Cc1ccccc1)Nc1ccc(S(=O)(=O)N2CCCC2)cc1,12.9% (inactive),-4.32%,,
COc1cc(S(=O)(=O)N(Cc2cccnc2)Cc2cccc(OC)c2OC)ccc1-n1cnnn1,-2.65% (inactive),-1.62%,,
COc1ccc(N(C(=O)c2snc(C(N)=O)c2N)C(C(=O)NC2CCCCC2)c2ccc(F)cc2)c(OC)c1 (stereo not given),,,,13 µM (active)
COc1ccc2c(c1)C(=O)N(c1ccc(C)cc1)C(=O)C2,-3.58% (inactive),11.1%,,
COc1ccc(NC(=O)N2CCCC(C(=O)NC(C)C)C2)cc1 (stereo not given),11.9% (inactive),10.2%,,
O=C1[C@@H]2Cc3c([nH]c4ccccc34)C(c3ccc([N+](=O)[O-])cc3)N2C(=O)CN1C1CC1 (stereo not given in full),12.4% (inactive),5.54%,,

Structure (SMILES),"lipid storage change, negative = inhibition",cell number change,outcome,Potency
CCN(CC)c1nc(N)nc(NS(=O)(=O)c2ccc(Cl)cc2)n1,8.21% (inactive),7.29%,,
COc1cccc(CNC(=O)N[C@@H](C)C(=O)O)c1,,1.68%,inactive,
Cc1nc2ccccn2c1C(=O)N/N=C/c1ccccc1,,9.24%,inactive,
CC(C)(C)c1ccc(C(=O)CCC(=O)NCc2ccccc2)cc1,,6.25%,,14.6 µM (active)
NC(=O)c1c(NC(=O)c2ccc(F)cc2Cl)sc2c1CCC2,-6.16% (inactive),3.89%,,
C#CCOC(=O)C[N+](C)(C)CC=C,-14.8% (inactive),12.5%,,
O=C(O)c1cccc2c1C(=O)N(c1ccccc1)C2,7.94% (inactive),-2.23%,,
CCN1CCCC(OC(=O)Nc2ccccc2)C1 (stereo not given),-11.5% (inactive),-14.2%,,
Cc1cc(N2CCOCC2)nc2cc(O)ccc12,4.23% (inactive),-2.46%,,
CCc1ccc(NC(=O)CSc2nc(-c3ccc(C)cc3)nc3c2Cc2c(CO)cnc(C)c2O3)cc1,-8.05% (inactive),-9.8%,,
O=C(c1ccccc1)N1CCN=C1SCc1ccc([N+](=O)[O-])cc1,0.791% (inactive),12%,,
COc1ccccc1OCC(=O)Nc1ccc(NC(=O)COc2ccccc2OC)cc1,-14.2% (inactive),-9.29%,,
COc1cccc(CNC(=O)C(=O)NCCC2CCCCN2S(=O)(=O)c2ccccc2)c1 (stereo not given),23.2% (inactive),-8.33%,,
CC1CCN(S(=O)(=O)c2ccc3ccccc3c2)CC1,,5.85%,,3.26 µM (active)
COCCn1nnnc1SCC(=O)c1ccccc1,,2.95%,,20.6 µM (active)
COc1ccccc1/C=C/C(=O)NCc1cccnc1,11.8% (inactive),-13.8%,,
COc1ccc(F)cc1S(=O)(=O)Nc1cccc(C(=O)O)c1,-6.3% (inactive),,,
Cc1[nH]c(C)c(S(=O)(=O)Nc2ccc(OC(F)(F)F)cc2)c1C(=O)N1CCCCC1,,-12.7%,,4.11 µM (active)
CCOC(=O)c1c(NC(=O)Cn2cnc([N+](=O)[O-])n2)sc2c1CCC(C)C2 (stereo not given),,2.74%,inactive,
COc1ccc(N2C(=O)c3ccccc3C2=O)cc1,19% (inactive),2.95%,,
CC(C)(C)c1ccc(C(=O)NCC(=O)N2CCCCCC2)cc1,,5.65%,inactive,
O=C(Cn1c(NCCCO)nc2ccccc21)c1ccc(F)cc1,,11.9%,inactive,

Structure (SMILES),"lipid storage change, negative = inhibition",cell number change,outcome,Potency
COc1ccc(/C=C/C(=O)N2CCN(c3ccccn3)CC2)c(OC)c1OC,-3.76% (inactive),5.19%,,
CC(C)=CC(O)C/C(C)=C/COc1ccc2ccc(=O)oc2c1 (stereo not given),5.31% (inactive),-2.96%,,
CCCCc1nc2ccccc2c(=O)n1NC(=O)c1c(O)c2ccccc2n(C)c1=O,-12.5% (inactive),-2.66%,,
COc1ccc(N2CCN(C(=O)COC(=O)/C=C/c3ccc(OC(F)F)cc3)CC2)cc1,,,inactive,
CCOC(=O)COc1ccc2c(c1)c(C(C)=O)c(C)n2-c1ccc(OC)cc1,9.72% (inactive),,,
CSc1ccccc1NC(=O)C1=CC(c2cccs2)=NS(=O)(=O)N1C,,-26.8%,,4.11 µM (active)
COc1ccc(Cc2nnc(SCC(=O)Nc3cc(Cl)ccc3C)[nH]c2=O)cc1,19.4% (inactive),-4.71%,,
COc1ccc(C(C(=O)NC2CCCC2)N(Cc2cccnc2)C(=O)Cc2cccs2)cc1OC (stereo not given),-9.53% (inactive),6.84%,,
CC(NC(=O)COC(=O)CCN1C(=O)C2CC=CCC2C1=O)c1ccc(Br)cc1 (stereo not given),,1.69%,,9.2 µM (active)
COC(=O)C1=C(C)N(Cc2ccccc2)C(=NCc2cccc(Cl)c2)N[C@H]1c1cccc(F)c1,,-27.7%,,20.6 µM (active)
Cc1cc(C(=O)N2CCN(S(=O)(=O)c3ccccc3)CC2)c(C)o1,21.7% (inactive),15.7%,,
O=C(CC1C(=O)NCCN1Cc1cccc(C(F)(F)F)c1)NC1CCCCCC1 (stereo not given),,13.5%,,5.17 µM (active)
C=CCN(C(=O)c1csnn1)C(C(=O)NC1CCCCC1)c1ccccc1F (stereo not given),,2.14%,,13 µM (active)
CCOC(=O)c1c(C)n(C)c2cc([N+](=O)[O-])c(O)c([N+](=O)[O-])c12,10.2% (inactive),7.01%,,
Cc1cc(F)c(F)c(C(=O)N2CCC(C)CC2)c1Cl,10.8% (inactive),0.433%,,
Oc1ccc[n+](CCCCC[n+]2cccc(O)c2)c1,-6.79% (inactive),-10%,,
COc1ccc(NC(=O)C2CC(c3ccccc3O)=NO2)cc1OC (stereo not given),,,inactive,
COc1ccc(CC(=O)Nc2cccc(S(=O)(=O)N3CCCCC3)c2)cc1,,-18.3%,inactive,
CCOc1cc(/C=C2\SC(=S)N(N3CCOCC3)C2=O)ccc1O,-7.43% (inactive),-15.1%,,
